About 83,000 compounds went through this panel and 20% of them were active in at least one assay; those are over-represented in the sample as a whole.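 Cells were grown in 96-well plates and exposed to the test compound at a single concentration for 48 hours; results are reported as percent growth, with values below 10 considered active.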 A number with no mark means an inactive call. Activity calls are given as the source filed them.
Key:
Experiment in all cases: NCI-60 one-dose screen, 48 h (100 = growth as untreated, 0 = no growth, -100 = all killed)
[1] = system: HCT-15 colon; conditions: 10 µM unless noted
[2] = system: HT29 colon; conditions: 10 µM unless noted
[3] = system: SNB-19 CNS; conditions: 10 µM unless noted
[4] = system: U251 CNS; conditions: 10 µM unless noted
[5] = system: PC-3 prostate; conditions: 10 µM unless noted
[6] = system: SK-MEL-5 melanoma; conditions: 10 µM unless noted
[7] = system: UACC-62 melanoma; conditions: 10 µM unless noted
[8] = system: LOX IMVI melanoma; conditions: 10 µM
[9] = system: SK-MEL-28 melanoma; conditions: 10 µM unless noted
[10] = system: SK-MEL-2 melanoma; conditions: 10 µM unless noted
[11] = system: EKVX NSCLC; conditions: 10 µM unless noted
[12] = system: SN12C renal; conditions: 10 µM unless noted
[13] = system: UO-31 renal; conditions: 10 µM unless noted
[14] = system: TK-10 renal; conditions: 10 µM unless noted
[15] = system: ACHN renal; conditions: 10 µM unless noted
[16] = system: CAKI-1 renal; conditions: 10 µM unless noted
[17] = system: A498 renal; conditions: 10 µM unless noted
[18] = system: CCRF-CEM leukemia; conditions: 10 µM unless noted
[19] = system: MOLT-4 leukemia; conditions: 10 µM unless noted

Row | SMILES | growth [1] | growth [2] | growth [3] | growth [4] | growth [5] | growth [6] | growth [7] | growth [8] | growth [9] | growth [10] | growth [11] | growth [12] | growth [13] | growth [14] | growth [15] | growth [16] | growth [17] | growth [18] | growth [19]
1 | Cn1cc(-c2cc(N)n3nc(-c4cn(C)c5ncccc45)cc3n2)c2cccnc21 | -91.7% (active) | -66.7% (active) | 101% | -46.1% (active) | 79.7% | 68.4% | 102% | -100% (active) | 106% | 95.8% | 95% | 90% | 89.2% | 86% | 109% | 86.5% | 87.2% | 85.2% | 53.5%
2 | CC(C)(C)OC(=O)/C=C/c1cccc2c1C(=O)NC(C)(c1cc3cc(Cl)ccc3oc1=O)N2 (centres undefined) | 40.3% | 44.3% | 42.1% | 42.4% | 12.5% | 28.4% | 36% | 41.1% | 53.7% | 43.6% | 36.2% | 50% | 20.8% | 66.2% | 19.6% | 42.4% | 102% | 24.2% | -14.6% (active)
3 | CC(=O)/C=C/c1cccc2c1C(=O)NC(C)(c1cc3cc(Br)ccc3oc1=O)N2 (centres undefined) | 14.6% | 27.6% | 51.8% | 18.6% | 21.6% | 13.1% | 13% | 14.8% | 58.8% | -0.79% (active) | 34.3% | 12.7% | 22% | 58.6% | 22.7% | 21.3% | 104% | 0.825% (active) | -6.34% (active)
4 | Cc1ccccc1[C@H]1C(C(=O)c2ccc(Cl)cc2)C2(N[C@@H]1c1ccccc1)C(=O)Nc1ccc(Cl)cc12 (some centres undefined) | -69.1% (active) | -88.5% (active) | 17.4% | -82.9% (active) | -26.9% (active) | 0.559% (active) | -55.5% (active) | -100% (active) | -23.4% (active) | -64% (active) | -20.6% (active) | -95.4% (active) | 0.337% (active) | 9% (active) | -9.02% (active) | 8.92% (active) | 50% | -14.9% (active) | -17.5% (active)
5 | Brc1ccc(N/N=C/c2c[nH]c3ccc(Br)cc23)nc1 | -61.8% (active) | -80.1% (active) | 4.49% (active) | -63.5% (active) | -29.6% (active) | -87% (active) | -57% (active) | -100% (active) | -50.7% (active) | -57% (active) | -11.8% (active) | -22.6% (active) | -18.7% (active) | -16.8% (active) | -22.8% (active) | -24.4% (active) | -21.3% (active) | -37.7% (active) | -35% (active)
6 | CN(C)CCOc1ccc(C(=O)C2[C@H](c3ccc(Cl)cc3)[C@@H](c3ccccc3)NC23C(=O)Nc2ccccc23)cc1 (some centres undefined) | 12% | -69.3% (active) | 83.8% | 11.9% | 41.9% | 83.7% | 78.8% | -94.3% (active) | 94.6% | 112% | 77.2% | 69.1% | 59% | 117% | 88.3% | 58% | 112% | 86.3% | -32.8% (active)
7 | O=c1[nH]c(=O)c2c(-c3cc4ccccc4oc3=O)ccnc2[nH]1 | 81.4% | 102% | 75.5% | 19.5% | 85.4% | 89% | 82.7% | 65.3% | 115% | 82.6% | 103% | 81% | 71.6% | 105% | 53.2% | 48.1% | 148% | 101% | 111%
8 | Cn1cc(-c2cc3nc(-c4cn(C)c5ncccc45)cc(N)n3n2)c2cc(Cl)ccc21 | -64.5% (active) | -55.6% (active) | -88.1% (active) | -79.7% (active) | -82.1% (active) | -99.4% (active) | -99.6% (active) | -100% (active) | -99.9% (active) | -80% (active) | -38.5% (active) | -93.8% (active) | -87.5% (active) | -83.2% (active) | -94.4% (active) | -46.9% (active) | -75.9% (active) | -14.4% (active) | -45.7% (active)
9 | C=C1CC[C@@H]2[C@]3(C)COC(c4ccco4)O[C@@H]3CC[C@@]2(C)[C@@H]1C/C=C1/C(=O)OCC1OC(C)=O (some centres undefined) | -59% (active) | -46% (active) | 75.9% | 8.15% (active) | 18.8% | 43.9% | 34.5% | -100% (active) | 59.6% | 59.5% | 89.3% | 3.28% (active) | 35.4% | 111% | 33.9% | 36.1% | 129% | -19.8% (active) | 2.43% (active)
10 | COc1ccc(/C=C/c2nc3ccccc3c(=O)n2CC(=O)Nc2ccc(Cl)cc2)cc1 | 75.2% | 38.7% | 77.4% | 10.9% | 48.3% | 89% | 73.3% | 36.5% | 93% | 99.9% | 89.3% | 55.3% | 79.5% | 116% | 50.7% | 43.1% | 118% | 108% | 82.2%
11 | N/N=C(\N)c1c(N)nc(=S)[nH]c1-c1ccc(Cl)cc1Cl | 111% | 111% | 93.4% | 104% | 96.8% | 108% | 93.8% | 106% | 116% | 109% | 116% | 105% | 85.8% | 147% | 107% | 96.9% | 125% | 94.6% | 90.1%
12 | O=c1[nH]c2ccc(Cl)cc2cc1CSc1nccc(-c2ccc(Cl)cc2)n1 | 56.9% | 67.7% | 40.4% | 47.4% | 49.9% | 48.6% | 31.8% | 57.5% | 46.1% | 34.5% | 42.8% | 39.9% | 60% | 88.2% | 20.2% | -51.3% (active) | 98.4% | 113% | 85.5%
13 | O=C(c1ccc(OCCN2CCOCC2)cc1)C1[C@H](c2ccc(Cl)cc2)[C@@H](c2ccccc2)NC12C(=O)Nc1ccc(Br)cc12 (some centres undefined) | 8.44% (active) | -76.6% (active) | 37.4% | 22.6% | 3.86% (active) | 47.3% | 38.5% | -75.2% (active) | 44.1% | 28.3% | 19.8% | -8.07% (active) | 15.1% | 40.2% | 5.53% (active) | 15.4% | 91.5% | 20.7% | -33.9% (active)
14 | CCCCSc1nc(Nc2ccc(S(N)(=O)=O)cc2)c(C#N)c(-c2ccc(Cl)cc2)n1 | -8.65% (active) | 8.86% (active) | 45.5% | -55.7% (active) | 55.8% | 59.6% | 48.4% | -99.9% (active) | 63% | 118% | 34.7% | -20.3% (active) | 14.6% | 77.1% | -66.9% (active) | 55% | 108% | 95% | 52.8%
15 | Cn1cc(-c2cc3nc(-c4cn(C)c5ncc(Br)cc45)cc(N)n3n2)c2ccccc21 | -23.3% (active) | -86.1% (active) | -27% (active) | -68.8% (active) | -15.5% (active) | -94% (active) | -83.2% (active) | -100% (active) | -91.6% (active) | -73.6% (active) | -44.2% (active) | -82.2% (active) | -36.3% (active) | -32.8% (active) | -45.9% (active) | 1.08% (active) | -24.3% (active) | -23.9% (active) | -42% (active)
16 | COc1c(F)ccc(C(=O)Nc2ccc3nc(NC(=O)C4CCCN(S(=O)(=O)c5cccc(Cl)c5)C4)sc3c2)c1F (centres undefined) | 68.9% | 82.2% | 80.4% | 71.5% | 57.7% | 79.6% | 78.6% | 79.6% | 92.1% | 88.5% | 92.8% | 84.3% | 75.2% | 118% | 82.4% | 74.4% | 113% | 85.3% | 42.8%

Source: PubChem BioAssay (NCI)
